Results published in PubChem BioAssay.
The source made the active and inactive calls.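 Rule for the calls: active = at least 20% inhibition of 6-phosphogluconate dehydrogenase activity; inactive = the rest.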 Where a SMILES comes first, the peptide text is derived from it.

These compounds were tested against 6-phosphogluconate dehydrogenase, decarboxylating (Homo sapiens) (UniProt P52209) (assay: inhibition of human phosphogluconate dehydrogenase – biochemical, recombinant enzyme, NADPH absorbance, primary screen (AID 1159550)). Conditions: recombinant 6PGD, NADPH absorbance 341 nm; at 10 µM; hits give high values.
Chain of 6-phosphogluconate dehydrogenase, decarboxylating (Homo sapiens) (P52209 whole entry, looked up): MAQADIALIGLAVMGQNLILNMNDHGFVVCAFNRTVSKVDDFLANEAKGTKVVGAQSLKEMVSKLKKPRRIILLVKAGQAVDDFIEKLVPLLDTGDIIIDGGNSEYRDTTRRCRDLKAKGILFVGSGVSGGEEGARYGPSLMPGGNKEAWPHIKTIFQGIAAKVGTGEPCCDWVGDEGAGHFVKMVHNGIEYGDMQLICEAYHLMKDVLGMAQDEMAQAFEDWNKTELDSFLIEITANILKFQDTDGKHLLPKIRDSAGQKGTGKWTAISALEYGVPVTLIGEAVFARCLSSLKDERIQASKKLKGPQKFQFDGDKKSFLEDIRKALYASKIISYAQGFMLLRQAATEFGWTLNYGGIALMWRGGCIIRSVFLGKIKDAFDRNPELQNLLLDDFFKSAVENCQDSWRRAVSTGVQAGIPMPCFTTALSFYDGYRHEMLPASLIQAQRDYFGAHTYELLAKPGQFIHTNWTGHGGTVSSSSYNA

inhibition, inactive:
COc1ccc(-c2coc3c(OC)c(OC)cc(OC)c3c2=O)cc1 4.09%, CS(C)(=O)=O 0.728%, Oc1cc(O)cc(/C=C/c2ccccc2)c1 -1.17%, NC(=O)c1cc[n+](CC2=C(C(=O)O)N3C(=O)[C@H](NC(=O)C(c4ccccc4)S(=O)(=O)[O-])[C@@H]3SC2)cc1 (stereo not given in full) -12%, C[C@H]1O[C@H]1P(=O)(O)O 6.14%, NCCCC(N)CC(=O)NCC1NC(=O)C(CO)NC(=O)C(N)CNC(=O)C(C2CCNC(N)=N2)NC(=O)/C(=C/NC(N)=O)NC1=O (stereo not given) -0.986%, CC(=O)O[C@@H]1CC2C(C)(C)[C@H](O)C[C@H](O)[C@]2(C)C2CC[C@@]3(C)C(=CC(=O)O[C@H]3c3ccoc3)[C@@]21C (stereo not given in full) 13.2%, CC(=O)O[C@H]1CC[C@]2(C)C3=CC(=O)[C@@]4(C)C(C[C@@H]5OC6(OCC(C)CC6Br)C(C)[C@@H]54)C3CC[C@H]2C1 (stereo not given in full) 6.67%, COc1c(-c2ccccc2)oc2c(OC)cccc2c1=O -9.55%, N[C@@H](Cc1ccccc1)C(=O)N[C@@H](Cc1ccc(O)cc1)C(=O)O (H-Phe-Tyr-OH) -6.19%, COC(=O)c1cc(OC)c(=O)c2c(OC)c(OC)ccc2c1 7.65%, Oc1ccc2c(c1)OC[C@]1(O)Cc3cc(O)c(O)cc3C21 (stereo not given in full) 9.03%, C=CC(C1=CC(=O)C(OC)=C(OC)C1=O)c1ccccc1 (stereo not given) 3.55%, NCC1O[C@@H](O[C@H]2C(O)C(O[C@@H]3OC(CO)[C@H](O)[C@H](N)C3O)[C@@H](N)C[C@H]2N)C(O)[C@@H](O)[C@H]1O (stereo not given in full) -2.65%, CO[C@H]1C[C@H](O[C@H]2[C@H](C)[C@@H](O[C@@H]3O[C@H](C)C[C@H](N(C)C)[C@H]3OC(C)=O)[C@@H](C)C[C@@]3(CO3)C(=O)[C@H](C)[C@H](OC(C)=O)[C@@H](C)[C@@H](C)OC(=O)[C@@H]2C)O[C@@H](C)[C@@H]1OC(C)=O -13%, COc1ccc2c(=O)cc(-c3ccccc3OC)oc2c1 3.35%, COC(=O)C[C@H]1C(C)(C)C2(Cl)O[C@@]34CC2C(=O)[C@]1(C)C3CC[C@]1(C)C4=CC(=O)O[C@H]1c1ccoc1 (stereo not given in full) 6.04%, O=C1C[C@@H](c2ccccc2)Oc2cc(O)cc(O)c21 17.2%, COc1cc2c(cc1O)[C@@H](Cc1ccc(O)cc1)N(C)CC2 0.499%, O[n+]1ccccc1[S-].O[n+]1ccccc1[S-].[Zn] 12.7%, CC1(C)C=Cc2c(cc3occ(-c4ccc5c(c4)OCO5)c(=O)c3c2O)O1 -4.68%, O=C(O[C@@H]1Cc2c(O)cc(O)cc2O[C@@H]1c1cc(O)c(=O)c2c(O)c(O)cc([C@H]3Oc4cc(O)cc(O)c4C[C@H]3O)c2c1)c1cc(O)c(O)c(O)c1 8.68%, Cn1nnnc1SCC1=C(C(=O)O)N2C(=O)[C@@H](NC(=O)[C@@H](O)c3ccccc3)[C@H]2SC1 0.99%, NC[C@@H]1OC(O[C@@H]2[C@@H](O)[C@H](O[C@H]3[C@@H](O)[C@H](N)C[C@H](N)[C@H]3O[C@H]3O[C@H](CN)[C@H](O)[C@H](O)[C@H]3N)O[C@@H]2CO)[C@H](N)[C@@H](O)[C@H]1O (stereo not given in full) -6.73%, CC(=O)O[C@@H]1C[C@H]2C(C)(C)C(=O)[C@@H]3O[C@@H]3[C@]2(C)[C@H]2CC[C@@]3(C)[C@H](c4ccoc4)OC(=O)[C@H]4O[C@]43[C@@]21C -3.37%, COc1cc2c(cc1OC)[C@@H]1C(=O)c3c(O)cc4c(c3O[C@@H]1CO2)C=CC(C)(C)O4 12.7%, O[C@@H]1[C@@H](O)[C@@H]2OC[C@@H](O2)[C@H]1O -10.4%, C[C@@H]1CC[C@@]2(OC1)O[C@H]1C[C@H]3[C@@H]4CC=C5C[C@@H](O)CC[C@]5(C)[C@H]4CC[C@]3(C)[C@H]1[C@@H]2C 10.6%, COC(=O)C1OC(=O)C2OC23C1(C)CCC1C2(C)CCC(=O)C(C)(C)C2CC(OC(C)=O)C13C (stereo not given) -6.02%, CC1(C)C(=O)CC[C@@]2(C)C1C[C@@H](O)[C@@]1(C)C3=CC(=O)O[C@@H](c4ccoc4)[C@]3(C)CCC21 (stereo not given in full) -10.8%
